An excerpt weighted towards active compounds, which were near 20% of everything screened.
Pf growth 96h – Primary qHTS for delayed death inhibitors of the malarial parasite plastid, 96 hour incubation; 6.9% of 320,000 active; Potency, µM (series often up to 28.7 µM), for inactives: at the top dose activity change, negative = inhibition, hits mostly inhibitors; P. falciparum luciferase reporter growth, 96 h; note: potency is the fitted concentration of half-maximal effect; % is set by controls: 0 for no effect and ±100 for the full control effect
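Cell-based qHTS: luciferase-tagged P. falciparum in erythrocytes (2% hematocrit, 0.05% parasitemia final) incubated with compounds for 96 hours, 37 C, 5% CO2; luciferase detection reagent then added and luminescence measured.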
Shiga inhibitor – A qHTS for Small Molecule Inhibitors of Shiga Toxin. Vero cells, Shiga toxin protein synthesis inhibition reporter. inhibition, % at 38.7 µM. 9.2% of 290,000 active. AID 2315, 2010; in the data active = inhibition mostly above about 28%, no sharp cut-off; inactive = mostly below about 43%; note: 0% is about no effect
Pf growth 48h – Primary qHTS for delayed death inhibitors of the malarial parasite plastid, 48 hour incubation. 5.9% of 310,000 active. Potency, µM (doses to about 28.7 µM), inactives show at the highest dose activity change, negative = inhibition, usual class: inhibitors. P. falciparum luciferase growth in erythrocytes, 48 h; note: potency is the fitted concentration of half-maximal effect; % is set by controls: 0 for no effect and ±100 for the full control effect
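Here the parasites carry a stable luciferase gene and grow inside erythrocytes in Albumax-based RPMI medium with compound for one erythrocytic cycle. Activity is scored as loss of luminescent signal.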
CHX counter – Cycloheximide Counterscreen for Small Molecule Inhibitors of Shiga Toxin; cell reporter, cycloheximide protein synthesis inhibition counterscreen; max response, %; 12% of 300,000 active; in the data active = max response mostly above about 13%, no sharp cut-off; inactive = mostly below about 14%; note: read at 38.3 µM for the half of the compounds with a filed dose; 0% is about no effect
HCMV antiviral – qHTS Assay for inhibitors of the human cytomegalovirus (HCMV); HFF cells, HCMV-luciferase reporter, 72 h; hits give low values; activity change, negative = inhibition, % at 57.5 µM; 4.5% of 410,000 active; AID 1259415, 2018; in the data active = activity change below about -60%; inconclusive = no clear call, values can overlap the other calls; inactive = above about -39%; note: % is set by controls: 0 for no effect and ±100 for the full control effect
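HFF cells seeded 16 h at 37C, treated with compounds, infected with luciferase-reporter HCMV at MOI 1 PFU/cell; luciferase read at 72 h post infection, normalized to buffer-only and Salinomycin controls.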
* = called active by the depositor; ? = inconclusive; . = no result shown; [ ] = another dose, or the depositor's remark. Unless noted, calls come from the whole dose curve; as a rule, active = well fitted inhibition curve with a large enough effect; inconclusive = small, poorly fitted or top-dose-only effect, or another doubt; inactive = no such curve, though single readings can be large or run the other way.

SMILES	Pf growth 96h	Shiga inhibitor	Pf growth 48h	CHX counter	HCMV antiviral
Cn1c(=O)c2c(nc(NC3CCCC3)n2C)n(C)c1=O	6.5%	-2.7	12.3%	25.1*	-38.9
O=c1[nH]c2ccccc2n1CCCN1CCCCC1	?	-7.1	-12.2%	-1.5	6.5
O=C(OCc1nnc(-c2ccccc2)o1)c1ccc(Cl)cc1	-12.5%	-1.4	12.8%	-0.7	-34.1
Cc1ccc(C(=O)N/C(=C\c2cn(C)c3ccccc23)C(=O)N2CCOCC2)cc1	-0.1%	31.4	1.8%	-0.9	-10.2
S=C1c2ccccc2CN1c1ccccc1	79.6%	74.9*	77.5%	59.6*	5.5
Cc1ccc(C(=O)NCCC(=O)N2CCC3(CC2)NCCc2[nH]cnc23)cc1C	4.3%	-2.1	-2.6%	11.4*	-17.4
CCOC(=O)C1CCN(C(=O)C(=O)c2cn(CC(=O)N3CCCCCC3)c3ccccc23)CC1	10.4µM*	8.4	11.7µM*	-3.2	145.3
Cn1cnnc1SCc1ccc(C(=O)N/N=C(\CCC(=O)O)c2ccc(C(C)(C)C)cc2)cc1	22.3%	32.3*	13.8%	14.5*	17.1
Cc1ccc(NC(=O)c2cc(=O)c3ccccc3o2)cc1	-17.6%	125.4	94.2%	28.7*	13.8
CCCNC(=O)COC(=O)c1ccccc1C(=O)c1ccc(Cl)c([N+](=O)[O-])c1	13.3%	41.1	?	59.7*	-113.3*
C#CCOCCOCCOCCNc1nc(N2CCN(C(=O)[C@H](C)n3cc(CCC(=O)O)nn3)CC2)nc(N2CCN(C(=O)[C@H](Cc3ccc(O)cc3)n3cc(CCO)nn3)CC2)n1	.	.	.	.	-18.8
COc1c(C)cccc1C(=O)Nc1ccc(N2CCN(C(=O)c3ccccc3C)CC2)cc1	-14.7%	1.9	?	-2.7	-35.6
Cn1c(-c2ccccc2)cnc1NCc1ccc(F)cc1	6.1%	39.3	55.1%	24.1*	140.9
CC(=O)c1c(C)[nH]c(C(=O)NCCc2cccc(C)c2)c1C	.	79.9*	54.7%	44.8*	89.3
O=C(NNc1ncccc1-n1cccc1)c1ccc(Cl)cc1	45.5%	-3.4	40.6%	-0.9	-5.7
Cc1cccc2cccnc12	-9.7%	.	19.7%	.	-13.4
COc1ccc(-c2nc3ccccc3c(=O)n2CCN2CCOCC2)cc1	?	12.5	5.8%	1.8	12.2
Cc1ccc2c(CN3CCC(C)CC3)cc(=O)oc2c1	.	151.5*	124.7%	53.2*	112.9
O=c1[nH]c2ccccc2n1CCCN1CCN(C(c2ccccc2)c2ccccc2)CC1	12µM*	-3.6	11.7µM*	-6.1	.
CC(=O)c1cccc(NC(=O)/C(=C\c2cccnc2)NC(=O)c2ccco2)c1	0.0%	10.8	-11.0%[5.75 µM]	-3.6	-11.4
CCOC(=O)c1cnc2cc(F)c(F)cc2c1N1CCN(C)CC1	?	29.8	?	-2.3	-14.3
CCOc1ccc(NC(=O)C2CCN(c3nc4ccccc4[nH]3)CC2)cc1	.	.	.	.	0.0
Nc1nc(Nc2ccc(Cl)cc2)nc2ccccc12	?	26.7	.	30.5*	104.7
OCCN1CCN(CCC=C2c3ccccc3Sc3ccc(Cl)cc32)CC1	4.55µM*	.	?	.	.
COc1ccccc1NC(=S)NNC(=O)c1ccccc1	.	.	.	.	73.8
CCOc1ccc(S(=O)(=O)N2CCCCC2)cc1NC(=O)C1=COCCO1	-20.6%	.	?	.	-22.3
O=C(/C=C/NCC(=O)c1ccccc1)c1ccc(Br)cc1	?	45.4*	21.4%	12.6	31.5
CCOC(=O)C1CCCN(C(=O)C(=O)c2cn(CC(=O)N3CCOCC3)c3ccccc23)C1 (stereo not given)	-4.7%	-10.4	0.0%	-0.7	-7.5
CC1=NNC(=O)C1CC(=O)N/N=C/c1sccc1C (stereo not given)	44.5%	1.4	80.4%	12.0	-39.3

Screening data (PubChem BioAssay)
